IMPase cell inh – cell-permeable inhibitors of inositol monophosphatase (IMPase); 120,000 tested, under 10 active; AID 901; inhibition (IP1 accumulation), % at 46.1 µM; CHO-M1 cells, IP1 accumulation, HTRF TR-FRET ratio; P97697; active = well fitted curve in the direction sought with a large enough effect in the signal ratio, not every such curve was filed as active; inconclusive = small, poorly fitted or top-dose-only effect, or a change in a side signal; inactive = no such curve, though single readings can be large or run the other way; the % refers to the signal ratio;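 note: cells stimulated with carbachol in lithium chloride buffer; higher means more IMPase inhibition seen as more IP1 and lower FRET ratio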
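Cellular IMPase inhibition is scored as a rise in cytosolic IP1, detected by competitive TR-FRET between d2-labelled IP1 and a europium anti-IP1 antibody. M1-expressing CHO cells were stimulated with carbachol for 30 min at 37C, with lithium (50 mM LiCl) present in the buffer.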
HTT cytoprotect – cytoprotection in Huntington HTT-Q103 PC12 cell model. PC12 HTT-Q103 induced, cytoprotection, ATP luminescence, 40 h. Potency, µM (top dose mostly 56.4 µM), actives largely listed as activators. 0.14% of 230,000 active; note: nearly all actives have a fitted effect of over 45% in size
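Huntington model: PC12 line, ecdysone-inducible HTTQ103 exon1–GFP, tebufenozide 100 nM. Test articles in a dose series. Endpoint luminescence from cellular ATP.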
HttQ103 aggreg – reduces HttQ103-GFP aggregates in PC12 cells; PC12 HttQ103-GFP aggregates, Acumen cytometry, 40 h; AID 1688; 1.1% of 220,000 active; Potency, µM (highest dose often 46.1 µM), hits mostly inhibitors; note: nearly all actives have a fitted effect of over 60% in size
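Using laser scanning cytometry, GFP-positive aggregates were counted after lysis of PC12 cells induced with 100 nM tebufenozide to express HTT exon 1 Q103–GFP. Compounds were tested in titration.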
HPGD inh – inhibitors of human 15-hydroxyprostaglandin dehydrogenase (HPGD); P15428; purified HPGD, NADH fluorescence kinetic, PGE2 substrate; 4.3% of 150,000 active; AID 894; Potency, µM, most hits filed as inhibitors; active = well fitted inhibition curve with a large enough effect, not every such curve was filed as active; inconclusive = small, poorly fitted or top-dose-only effect, or another doubt; inactive = no such curve, though single readings can be large or run the other way
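NADH formation kinetics: reaction with 30 uM PGE2 and 1 mM NAD+ (final), 20 nM enzyme, Tris-HCl pH 8 with Tween 20, after 15 min compound preincubation at room temperature. Fluorescence change, last versus first of five reads.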
IMPase Li cell – cell-permeable IMPase inhibitors with lithium potentiation; CHO-M1 cells, IP1 TR-FRET (IP-One), carbachol + lithium; Potency, µM (titrated, usually from 59.4 µM), hits mostly inhibitors; 0.35% of 210,000 active; AID 1457;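 note: IP1 builds up when IMPase is blocked and the TR-FRET signal falls; nearly all actives have a fitted effect of over 50% in size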
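Readout is a homogeneous TR-FRET IP1 immunoassay (Ex 320, Em 665 and 620), where raised cytosolic IP1 lowers signal. Cells were CHO-M1 treated 30 min at 37C with test compounds plus a little lithium; AC50 values came from Hill-equation fitting.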
ALDH1A1 inh – inhibitors of human aldehyde dehydrogenase 1A1; Purified ALDH1A1, NADH fluorescence, propionaldehyde substrate; Potency, µM (titrated, usually from 75.3 µM), hits mostly inhibitors; 7.3% of 220,000 active; AID 1030; active = well fitted inhibition curve with a large enough effect, not every such curve was filed as active; inconclusive = small, poorly fitted or top-dose-only effect, or another doubt; inactive = no such curve, though single readings can be large or run the other way
Target sequence (P00352 whole entry, looked up): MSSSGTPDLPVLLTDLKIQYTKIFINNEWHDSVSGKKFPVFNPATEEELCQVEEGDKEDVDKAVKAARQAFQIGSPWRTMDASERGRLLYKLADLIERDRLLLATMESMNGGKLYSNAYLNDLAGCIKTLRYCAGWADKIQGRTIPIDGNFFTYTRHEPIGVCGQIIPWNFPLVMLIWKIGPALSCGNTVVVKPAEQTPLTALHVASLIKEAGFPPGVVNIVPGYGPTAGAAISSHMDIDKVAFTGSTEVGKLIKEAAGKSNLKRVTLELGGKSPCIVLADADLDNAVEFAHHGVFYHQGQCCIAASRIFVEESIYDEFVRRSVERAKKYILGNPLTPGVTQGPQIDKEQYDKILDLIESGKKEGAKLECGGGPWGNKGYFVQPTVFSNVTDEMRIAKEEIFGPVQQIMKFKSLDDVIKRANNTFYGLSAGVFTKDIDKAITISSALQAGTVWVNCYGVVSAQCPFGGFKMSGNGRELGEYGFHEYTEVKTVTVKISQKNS
A number is an active result; n = inactive; u = inconclusive; x = no result given; [ ] = another dose, or the depositor's remark. Compounds with a hit are over-represented: about 9.4% of the library has one in this group of screens. Unless noted, calls come from the whole dose curve; as a rule, active = well fitted curve in the direction sought with a large enough effect; inconclusive = small, poorly fitted or top-dose-only effect, or another doubt; inactive = no such curve, though single readings can be large; an effect the other way counts as inactive or inconclusive.

SMILES	IMPase cell inh	HTT cytoprotect	HttQ103 aggreg	HPGD inh	IMPase Li cell	ALDH1A1 inh
Nc1ccccc1SC1CC(=O)N(c2ccc(Cl)c(Cl)c2)C1=O (configuration not stated)	x	n[10 µM]	n[9.22 µM]	x	x	n
COc1ccc(CCn2c3c(c(=O)[nH]c2=O)C(NC(=O)c2ccccc2)(C(F)(F)F)C(=O)N3)cc1OC (configuration not stated)	n	x	x	x	x	x
O=c1c(O)c(-c2ccc(O)c(O)c2)oc2c(OC3OC(CO)C(O)C(O)C3O)c(O)cc(O)c12 (configuration not stated)	x	n	x	28µM	n	u
Cc1ccccc1NS(=O)(=O)c1cc(C(=O)N2CCc3ccccc3C2)ccc1C	n	n	n	n	n	n
CCCCNCc1cc2ccccc2o1	x	n[10 µM]	n[9.22 µM]	x	x	x
Cc1cc(C(=O)N2CCCC(C(=O)c3cc(F)ccc3F)C2)c(C)o1 (configuration not stated)	x	n	n	x	n	14µM
CC(=O)c1cccc(CN2CCCC(C(=O)c3ccc4c(c3)OCO4)C2)c1 (configuration not stated)	x	n[10 µM]	n[9.22 µM]	x	n	28.2µM
COC(=O)c1cc(NC(=O)Cn2c(=O)cnc3ccccc32)cc(C(=O)OC)c1	n	n	n	n	n	0.355µM
CCOC(=O)C(=O)/C(=C\N(C)C)c1onc(-c2c(Cl)cccc2Cl)c1C(=O)OC	n	n[10 µM]	n	14µM	n	n
Cc1cc(C)c(OCCOCCN(C)C)c(Br)c1	x	n[10 µM]	n	n	n	n
CCOc1ccc(NS(=O)(=O)c2ccc(SC)cc2)cc1	n[0.369 µM]	n[10 µM]	n	n	n	11.2µM
CCOC(=O)C1=C(N)OC2=C(C(=O)CC(C)(C)C2)C1c1cc(CSc2nnnn2C)cs1 (configuration not stated)	x	n	n	x	n	1µM
CC(=C1C(=O)c2ccccc2C1=O)N1CCN(Cc2ccccc2)CC1	n	n	n	n	n	10µM
COc1cccc(C(=O)CN2CCN(S(=O)(=O)c3cccc([N+](=O)[O-])c3)CC2)c1	n	n[10 µM]	n	n	n	18µM
Cn1cccc1/C=C1\Cc2ccccc2C1=O	x	n	n	x	n	11.2µM
CCN1C(=O)c2cccc3c(S(=O)(=O)NCc4ccco4)ccc1c23	n	n[10 µM]	n	n	n	u
CCC(=O)NC(c1ccc(C)cc1)c1cc([N+](=O)[O-])c2cccnc2c1O (configuration not stated)	x	n[10 µM]	7.9µM	n	n	n
N#CCCN(C(=S)NC(=O)c1ccco1)c1ccccc1F	x	n[10 µM]	n	x	n	7.9µM
O=C1N=C(N2CCCCC2)S/C1=C/C1=Cc2ccccc2OC1	x	n	n	x	n	28µM
CC(=O)OC[C@@H]1O[C@@H](O/N=C2/C[C@@H](O)[C@@H](O)[C@@H]3[C@@H]4C(=O)N(Cc5ccc6c(c5)OCO6)C(=O)[C@H]4CC[C@H]23)[C@H](OC(C)=O)[C@H](OC(C)=O)[C@@H]1OC(C)=O	x	n[10 µM]	x	x	x	n[13.5 µM]
CCCNC(=O)OC[C@H]1O[C@@H](CCO/N=C2/[C@H]3O[C@@H]3[C@@H](O)[C@H]3[C@H]2CCn2c(=O)n(-c4ccccc4)c(=O)n23)C=C[C@@H]1Oc1ccc(OC)cc1	x	n[10 µM]	x	x	x	n[13.5 µM]
COc1cccc(N=C2C(=O)N3CCCc4cccc2c43)c1	x	n[0.074 µM]	u	n	n	0.16µM
CCCCN(Cc1ccccc1)S(=O)(=O)c1ccc2[nH]c(=O)oc2c1	n	n	n	n	n	5µM
O=C(Nc1cccc(F)c1)c1ccccc1	n	n	n	32µM	n	n
CCc1ccc(C(=O)COC(=O)C(Cc2c[nH]c3ccccc23)NC(=O)c2ccc(Br)cc2)cc1 (configuration not stated)	n	x	x	x	x	x
SMILES	IMPase cell inh	HTT cytoprotect	HttQ103 aggreg	HPGD inh	IMPase Li cell	ALDH1A1 inh
COC(=O)c1ccc(C)cc1	x	n	x	n	n	n
COc1cccc(CN(CC2CCCO2)S(=O)(=O)c2ccc(S(=O)(=O)N(C)C)cc2)c1 (configuration not stated)	n	n[10 µM]	n	n	n	2.82µM
CCN1C(=O)/C(=C/C=C2/Sc3ccc4ccccc4c3N2CCO)SC1=S	x	x	n	n	n	n
CC1(C)CC(=O)C2=C(C1)OC(c1cccs1)C(C#N)=C2N (configuration not stated)	n	n	n	n	n	11µM
COc1ccccc1NC(=O)NCc1ccc2c(c1)OCO2	n	n[10 µM]	n	n	n	n
COC(=O)c1sc(NC(=O)COc2c(C)cccc2C)nc1C	x	n[10 µM]	n[9.22 µM]	x	n	n
O=C1CN2CCN(CC2)CC(=O)Nc2ccc(cc2)S(=O)(=O)c2ccc(cc2)NC(=O)CN2CCN(CC2)CC(=O)Nc2ccc(cc2)S(=O)(=O)c2ccc(cc2)N1	x	n[10 µM]	x	n	n	1.6µM
CCc1nc(NCc2ccc3c(c2)OCO3)c2oc3ccccc3c2n1	n	n	u	n	n	12.6µM
CN(Cc1ccccc1)S(=O)(=O)c1ccc2c(c1)NC(=O)CC(=O)N2	x	n[10 µM]	n	n	n	u
CCN(CC)S(=O)(=O)c1cccc(C(=O)Nc2ccc3c(c2)OCO3)c1	x	n[10 µM]	n[9.22 µM]	x	n	u
Cc1cc(NC(=O)c2ccc3c(c2)C(=O)N(Cc2ccccc2)C3=O)no1	x	n	n	x	n	n
Oc1ccc(C2CNCCc3c2cc(O)c(O)c3Cl)cc1 (configuration not stated)	x	n	n	n	n	u
CCO/N=C(/c1nonc1N)N1CCN(c2ccc([N+](=O)[O-])cc2)CC1	n	n	n	n	n	11µM
Cn1cnc([N+](=O)[O-])c1Sc1nc(N)nc2c1ncn2[C@H]1C[C@H](O)[C@@H](CO)O1	x	n[10 µM]	x	n	n	n[13.5 µM]
O=C(/C=C/c1c(Cl)nc2ccccn12)N1CCN(c2ccccc2F)CC1	x	n	n	x	n	n
CCOc1cccc(C2C(C(=O)c3ccc(C)o3)=C(O)C(=O)N2Cc2ccncc2)c1 (configuration not stated)	u	n[10 µM]	n	n	10µM	u
COc1ccc(CNc2ncnc3ccc(-c4ccccc4OC)cc23)c(OC)c1	x	n	x	x	n	u
CCOc1ccc(C(C)=O)cc1CSc1nnc(-c2ccoc2C)n1N	n	n	n	14µM	n	22µM
COc1ccc(NC(=O)c2c(NC(=O)COc3ccccc3)sc3c2CCCCC3)cc1	n	x	x	x	x	x
COC(=O)c1ccccc1NC(=O)/C=C/c1ccco1	n	n[1.9 µM]	n	n	n	25.1µM
COc1ccc(OC)c(-n2c(=S)[nH]c3cc(C(=O)N(C)Cc4ccccc4)ccc3c2=O)c1	x	n	n	x	n	u
COC(=O)C/C=C\[C@@H](C)[C@@H](/C=N\OC[C@@H](O)COCc1ccco1)OC	x	n[10 µM]	x	x	x	n[13.5 µM]
COc1ncc2nc(-c3ccccc3)c(=O)n(CCc3ccccc3)c2n1	x	u	x	x	n	u
CCOC(=O)c1cnc(SCC(=O)Nc2cc(OC)cc(OC)c2)nc1N	n	n	n	n	n	n
